# Measurements taken from PubChem BioAssay AID1159580 (chemical genetic matrix, 2015).
# “And” between values parts separate entries of the source, which are not always exact repeats. Equal values may be shown once. Screen size: about 5,500 compounds; about 2,000 (36%) were called active. Inconclusive results (about 18%) are left out. The list shows a part of the results. Unmarked numbers belong to inactive results. Rule as the data show it: active = normalized growth mostly below about 0.91 (no sharp cut-off); inconclusive = no clear call, values can overlap the other calls; inactive = mostly above about 0.92.
# Assay: chemical genetic growth profiling, strain panel (AID 1159580);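 also: tested at 20 µM; growth read once vehicle control cultures reached saturation at 30 °C; 1 = growth at the plate median or of vehicle wells; lower values mean less growth of the strain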
# Conditions: S. cerevisiae deletion strains, growth OD
structure (smiles),measurement,setting,value
CC(=O)Oc1cccc2c1C(=O)c1c(OC(C)=O)cc(C(=O)O)cc1C2=O,normalized growth,"locus YAL013W, strain DEP1, stronger effect = lower value",1
same,normalized growth,"locus YAL021C, strain ccr4, stronger effect = lower value",0.969
same,normalized growth,"locus YAL026C, strain drs2, stronger effect = lower value",0.896 (active)
same,normalized growth,"locus YAL030W, strain snc1, stronger effect = lower value",0.93
same,normalized growth,"locus YBL061C, strain skt5, stronger effect = lower value",0.915 (active)
same,normalized growth,"locus YBR009C, strain hhf1, stronger effect = lower value",0.919
same,normalized growth,"locus YBR021W, strain FUR4, stronger effect = lower value",0.994
same,normalized growth,"locus YBR023C, strain chs3, stronger effect = lower value",0.918
same,normalized growth,"locus YBR171W, strain sec66, stronger effect = lower value",0.957
same,normalized growth,"locus YBR229C, strain ROT2, stronger effect = lower value",1.01
same,normalized growth,"locus YBR231C, strain swc5, stronger effect = lower value",0.874 (active)
same,normalized growth,"locus YBR279W, strain paf1, stronger effect = lower value",0.972
same,normalized growth,"locus YCL011C, strain gbp2, stronger effect = lower value",0.923
same,normalized growth,"locus YCL016C, strain dcc1, stronger effect = lower value",0.946
same,normalized growth,"locus YCL029C, strain bik1, stronger effect = lower value",0.585 (active)
same,normalized growth,"locus YCL061C, strain MRC1, stronger effect = lower value",0.896 (active)
same,normalized growth,"locus YCL069W, strain vba3, stronger effect = lower value",0.951
same,normalized growth,"locus YCR088W, strain abp1, stronger effect = lower value",0.929
same,normalized growth,"locus YDL005C, strain med2, stronger effect = lower value",0.943
same,normalized growth,"locus YDL035C, strain GPR1, stronger effect = lower value",1.01
same,normalized growth,"locus YDL040C, strain nat1, stronger effect = lower value",0.961
same,normalized growth,"locus YDL074C, strain BRE1, stronger effect = lower value",1.03
same,normalized growth,"locus YDL101C, strain DUN1, stronger effect = lower value",1.01
same,normalized growth,"locus YDL134C, strain PPH21, stronger effect = lower value",1.02
same,normalized growth,"locus YDL185W, strain tfp1, stronger effect = lower value",0.993
same,normalized growth,"locus YDL192W, strain arf1, stronger effect = lower value",0.175 (active)
same,normalized growth,"locus YDR001C, strain nth1, stronger effect = lower value",0.93
same,normalized growth,"locus YDR069C, strain doa4, stronger effect = lower value",0.865 (active)
same,normalized growth,"locus YDR101C, strain arx1, stronger effect = lower value",0.438 (active)
same,normalized growth,"locus YDR137W, strain rgp1, stronger effect = lower value",0.97
same,normalized growth,"locus YDR150W, strain NUM1, stronger effect = lower value",1
same,normalized growth,"locus YDR159W, strain sac3, stronger effect = lower value",0.9
same,normalized growth,"locus YDR162C, strain NBP2, stronger effect = lower value",0.99
same,normalized growth,"locus YDR195W, strain ref2",0.991
same,normalized growth,"locus YDR297W, strain sur2, stronger effect = lower value",0.913 (active)
same,normalized growth,"locus YDR318W, strain mcm21, stronger effect = lower value",0.32 (active)
same,normalized growth,"locus YDR334W, strain swr1, stronger effect = lower value",0.957
same,normalized growth,"locus YDR335W, strain msn5, stronger effect = lower value",0.949
same,normalized growth,"locus YDR388W, stronger effect = lower value",0.171 (active)
same,normalized growth,"locus YDR392W, strain spt3, stronger effect = lower value",0.84
same,normalized growth,"locus YDR502C, strain sam2, stronger effect = lower value",0.341 (active)
same,normalized growth,"locus YEL003W, strain gim4, stronger effect = lower value",0.954
same,normalized growth,"locus YEL037C, strain rad23, stronger effect = lower value",0.962
same,normalized growth,"locus YEL061C, strain CIN8 (second series), stronger effect = lower value",0.932
same,normalized growth,"locus YEL061C, strain CIN8, stronger effect = lower value",0.992
same,normalized growth,"locus YER015W, strain faa2, stronger effect = lower value",0.92 (active)
same,normalized growth,"locus YER016W, strain bim1, stronger effect = lower value",0.945
same,normalized growth,"locus YER110C, stronger effect = lower value",0.643 (active)
same,normalized growth,"locus YER111C, strain swi4, stronger effect = lower value",0.963
same,normalized growth,"locus YER155C, strain BEM2 (second series), stronger effect = lower value",0.858 (active)
same,normalized growth,"locus YER155C, strain BEM2, stronger effect = lower value",1.01
same,normalized growth,"locus YER167W, strain BCK2, stronger effect = lower value",1
same,normalized growth,"locus YFR010W, strain ubp6, stronger effect = lower value",0.943
same,normalized growth,"locus YGL078C, strain dbp3, stronger effect = lower value",1
same,normalized growth,"locus YGL086W, strain mad1, stronger effect = lower value",0.337 (active)
same,normalized growth,"locus YGL167C, strain pmr1, stronger effect = lower value",0.906 (active)
same,normalized growth,"locus YGL173C, strain kem1, stronger effect = lower value",0.929
same,normalized growth,"locus YGL227W, strain vid30, stronger effect = lower value",0.962
same,normalized growth,"locus YGL240W, strain doc1, stronger effect = lower value",0.832 (active)
same,normalized growth,"locus YGL248W, strain PDE1, stronger effect = lower value",1.01
same,normalized growth,"locus YGL253W, strain hxk2, stronger effect = lower value",0.932
same,normalized growth,"locus YGR078C, strain PAC10, stronger effect = lower value",1
same,normalized growth,"locus YGR135W, strain pre9, stronger effect = lower value",0.3 (active)
same,normalized growth,"locus YGR229C, strain SMI1, stronger effect = lower value",1.02
same,normalized growth,"locus YGR252W, strain gcn5, stronger effect = lower value",0.33 (active)
same,normalized growth,"locus YHR013C, strain ard1, stronger effect = lower value",0.991
same,normalized growth,"locus YHR027C, strain rpn1, stronger effect = lower value",0.942
same,normalized growth,"locus YHR030C, strain SLT2, stronger effect = lower value",0.999 and 0.943
same,normalized growth,"locus YHR079C, strain IRE1 (second series), stronger effect = lower value",0.481 (active)
same,normalized growth,"locus YHR079C, strain IRE1, stronger effect = lower value",0.964
same,normalized growth,"locus YHR094C, strain hxt1, stronger effect = lower value",0.476 (active)
same,normalized growth,"locus YHR129C, strain ARP1, stronger effect = lower value",1.01
same,normalized growth,"locus YHR142W, strain chs7, stronger effect = lower value",0.939
same,normalized growth,"locus YHR200W, strain rpn10, stronger effect = lower value",0.354 (active)
same,normalized growth,"locus YIL066C, strain RNR3, stronger effect = lower value",1.02
same,normalized growth,"locus YIL073C, strain SPO22, stronger effect = lower value",0.995
same,normalized growth,"locus YIL125W, strain kgd1, stronger effect = lower value",1
same,normalized growth,"locus YIR030C, strain dcg1, stronger effect = lower value",0.456 (active)
same,normalized growth,"locus YJL092W, strain hpr5, stronger effect = lower value",0.916 (active)
same,normalized growth,"locus YJL095W, strain BCK1 (second series), stronger effect = lower value",0.909 (active)
same,normalized growth,"locus YJL095W, strain BCK1, stronger effect = lower value",0.994 and 0.953
same,normalized growth,"locus YJL115W, strain asf1, stronger effect = lower value",0.939
same,normalized growth,"locus YJL129C, strain trk1, stronger effect = lower value",1
same,normalized growth,"locus YJL134W, strain LCB3, stronger effect = lower value",1.01
same,normalized growth,"locus YJL154C, strain vps35, stronger effect = lower value",0.953
same,normalized growth,"locus YJL164C, strain tpk1, stronger effect = lower value",0.875 (active)
same,normalized growth,"locus YJL166W, strain qcr8, stronger effect = lower value",0.871 (active)
same,normalized growth,"locus YJL168C, strain set2, stronger effect = lower value",0.545 (active)
same,normalized growth,"locus YJL187C, strain SWE1 (second series), stronger effect = lower value",1.01
same,normalized growth,"locus YJL187C, strain SWE1, stronger effect = lower value",0.931
same,normalized growth,"locus YJR043C, strain POL32, stronger effect = lower value",0.998
same,normalized growth,"locus YJR066W, strain TOR1, stronger effect = lower value",0.902
